In PubChem BioAssay (NCATS):
Inconclusive results are not listed. Active and inactive are the calls of the source. Calls come from the whole dose curve; as a rule, active = well fitted inhibition curve with a large enough effect; inconclusive = small, poorly fitted or top-dose-only effect; inactive = flat fitted curve, though single readings scatter.

Columns and labels:
Experiment in all cases: Cytotoxic Profiling of Annotated Libraries Using Quantitative High-Throughput Screening (AID 1296008); note: nearly all actives have a fitted effect of over 60% in size
Conditions in all cases: Five cell lines viability, CellTiter-Glo ATP luminescence, 48-72 h; max response: stronger effect = lower value
CRL-7250 = system: CRL-7250
Outline: (§1)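 Compounds were pin-transferred onto cells and incubated 48 or 72 hr at 37 degree Celsius, 95% humidity. CellTiter-Glo was added, plates sat 10 min at room temperature, then ATP-coupled luminescence was imaged as the viability read-out.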

HEK293 = system: HEK293
Outline: as §1

HaCat = system: HaCat
Outline: as §1

KB-3-1 = system: KB-3-1
Outline: as §1

NIH3T3 = system: NIH3T3
Outline: as §1

Measured: max response
% is set by controls: 0 for no effect and ±100 for the full control effect.

CCCC/C=C\CCCCCc1cc(=O)c2ccccc2n1C
inactive: CRL-7250 -5.2% | HEK293 -7.72% | HaCat | KB-3-1 | NIH3T3

CC1=CC(=O)C2C(C)(C)CCC[C@]2(C)[C@H]1CC[C@H](C)CC(=O)O (stereo not given in full)
inactive: CRL-7250 -2.16% | HEK293 -12.7% | HaCat | KB-3-1 | NIH3T3

C[C@H]1[C@@H](O)[C@H](O)C2[C@]3(C)C([C@@H](O)[C@H]4OC(=O)[C@@H]1[C@@]24C)[C@](C)(O)C=C[C@H]3O[C@@H]1O[C@H](CO)[C@@H](O)[C@H](O)[C@H]1O (stereo not given in full)
inactive: CRL-7250 0.954% | HEK293 -1.06% | HaCat -2.23% | KB-3-1 8.84% | NIH3T3

CC(C)=CCC[C@](C)(O[C@@H]1O[C@H](CO)[C@@H](O)[C@H](O)[C@H]1O)[C@H]1CC[C@]2(C)[C@@H]1[C@H](O)CC1[C@@]3(C)CC[C@H](O)C(C)(C)C3[C@@H](O[C@@H]3O[C@H](CO)[C@@H](O)[C@H](O)[C@H]3O[C@@H]3O[C@@H](C)[C@H](O)[C@@H](O)[C@H]3O)C[C@]12C (stereo not given in full)
inactive: CRL-7250 -1.6% | HEK293 -1.21% | HaCat -12.1% | KB-3-1 8.47% | NIH3T3

COC(=O)/C=C/c1ccc(O[C@@H]2O[C@H](CO)[C@@H](O)[C@H](O)[C@H]2O)cc1
inactive: CRL-7250 -1.55% | HEK293 -5.47% | HaCat | KB-3-1 2.42% | NIH3T3

C=C1CC23CC(=O)C4C(CO)(CO)CCCC4(C)C2CCC1C3 (stereo not given)
inactive: CRL-7250 | HEK293 2.8% | HaCat | KB-3-1 | NIH3T3 -8.41%
